# Data from publication PMC4336329 (PLoS ONE, 2015).
# In all, about 310,000 compounds went through this assay and about 14,000 (4.5%) showed an effect of 50% or more. The effect is printed as a negative number. This excerpt belongs to a sample that is enriched for strong results.
# Biological target: human ether-à-go-go-related gene (hERG) potassium channel (human, UniProt Q12809)
# Assay: primary screen, population patch clamp on CHO cells stably expressing hERG; higher = less effect of the substance
# 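Also: peak tail current of the secondary pulse compared with the same well before compound.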
# Sequence of human ether-à-go-go-related gene (hERG) potassium channel (Q12809 whole entry, looked up): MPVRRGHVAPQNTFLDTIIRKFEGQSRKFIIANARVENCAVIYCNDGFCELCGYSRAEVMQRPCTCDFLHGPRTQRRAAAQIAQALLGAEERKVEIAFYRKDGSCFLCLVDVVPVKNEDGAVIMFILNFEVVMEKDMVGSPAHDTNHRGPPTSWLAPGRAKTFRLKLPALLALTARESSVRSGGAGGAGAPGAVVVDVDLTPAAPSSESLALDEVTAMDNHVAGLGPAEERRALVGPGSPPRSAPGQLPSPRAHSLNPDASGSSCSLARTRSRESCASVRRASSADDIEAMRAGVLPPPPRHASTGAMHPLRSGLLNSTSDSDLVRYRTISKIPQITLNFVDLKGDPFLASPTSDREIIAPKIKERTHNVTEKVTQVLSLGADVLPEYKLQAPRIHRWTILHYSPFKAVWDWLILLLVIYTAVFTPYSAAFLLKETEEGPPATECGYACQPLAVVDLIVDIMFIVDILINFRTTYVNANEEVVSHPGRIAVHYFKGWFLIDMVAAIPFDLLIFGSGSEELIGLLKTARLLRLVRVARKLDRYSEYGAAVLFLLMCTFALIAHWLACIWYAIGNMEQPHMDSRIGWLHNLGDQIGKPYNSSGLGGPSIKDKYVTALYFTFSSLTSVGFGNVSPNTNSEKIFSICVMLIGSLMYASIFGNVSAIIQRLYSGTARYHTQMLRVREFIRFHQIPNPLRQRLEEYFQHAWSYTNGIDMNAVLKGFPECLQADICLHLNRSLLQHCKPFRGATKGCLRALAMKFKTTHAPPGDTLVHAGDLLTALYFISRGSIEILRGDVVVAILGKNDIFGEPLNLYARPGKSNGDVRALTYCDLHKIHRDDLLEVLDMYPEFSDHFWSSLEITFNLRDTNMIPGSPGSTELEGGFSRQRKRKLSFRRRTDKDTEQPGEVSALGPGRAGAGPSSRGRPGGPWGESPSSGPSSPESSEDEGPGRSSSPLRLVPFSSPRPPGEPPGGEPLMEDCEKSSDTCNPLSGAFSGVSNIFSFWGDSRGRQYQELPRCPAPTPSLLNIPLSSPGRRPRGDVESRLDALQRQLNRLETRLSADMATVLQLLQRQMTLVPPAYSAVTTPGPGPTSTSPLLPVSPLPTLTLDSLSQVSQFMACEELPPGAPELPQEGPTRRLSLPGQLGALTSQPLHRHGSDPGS
row,Compound,"hERG current change (%, negative = inhibition) at 10uM [%]"
1,Cc1ccccc1-c1nnc(SCC(=O)NCc2ccc3c(c2)OCO3)n1C,-8.1
2,NC1=NC[C@H](Cc2ccc(O)cc2)N1CCCCC1CCCCC1,-50.2
3,C/C(N)=C(/C#N)C(=O)CSc1cc(C)c2cc(C)cc(C)c2n1,2.54
4,Cc1c(C(=O)N2CCCC2)nnn1-c1nonc1N,8.67
5,CCn1cc(C(=O)NCC2CCCO2)c(=O)c2cc(S(=O)(=O)N3CCCCCC3)ccc21 (stereo not shown),-51.3
6,CCc1ccc2nc(N3CCN(C)CC3)c(C#N)cc2c1,-54.3
7,N#C/C(=C\c1ccc(F)c(Cl)c1)S(=O)(=O)c1ccccn1,-6.64
8,O=C(CCNC(=O)c1ccco1)Nc1ccc(OC(F)F)cc1,-23.8
9,CN(C)C(=O)CCC(=O)N1CCCC(C(=O)c2ccc3c4c(cccc24)CC3)C1 (stereo not shown),-20.2
10,Cc1ccccc1CN1CCC(C(=O)Nc2ccc(Oc3cccnc3)cc2)CC1,-48.6
11,O=C(CN1C(=O)NC2(CCCCCC2)C1=O)Nc1ccc2c(c1)CCC2,-5.72
12,COc1ccc(CNC(=O)[C@H](Cc2c[nH]c3ccccc23)NC(=O)[C@@H]2Cc3ccccc3CN2)cc1,-53.9
13,CCN(CC)CC(=O)Nc1nc(-c2ccc(Cl)cc2)cs1,-35.8
14,COc1ccc(/C=C/CN2CCC(n3nccc3NC(=O)C3CC3)CC2)cc1,-72.7
15,O=C(CN1CCC(n2nnc3cc(F)ccc32)CC1)Nc1ccc2c(c1)CCC2,-21.3
16,CC1CCN(S(=O)(=O)c2cc([N+](=O)[O-])ccc2Cl)CC1,-24
17,CCOC(=O)C[N+](C)(C)CCOC1CC2CCC1(C)C2(C)C.[Cl-] (stereo not shown),10.3
18,COc1ccc(OC)c(NC(=O)COC(=O)C2CCN(C(=O)c3ccc(Cl)cc3)CC2)c1,-71.1
19,O=C(c1ccco1)N1CCN(Cc2cc(=O)c(OCc3ccccc3)co2)CC1,-25.5
20,COc1ccc(OC)c2nc(-c3cccnc3)ccc12,10.2
21,COc1ccc(N2CCN(CC(=O)Nc3c(C)cc(C)cc3C)CC2)cc1,0.738
22,C=CCn1c2ccccc2c2nnc(SCC(=O)Nc3cc(C)on3)nc21,-8.39

row,Compound,"hERG current change (%, negative = inhibition) at 10uM [%]"
1,O=C(O)c1cccc(NS(=O)(=O)c2ccc(Oc3ccc(S(=O)(=O)Nc4cccc(C(=O)O)c4)cc3)cc2)c1,20.3
2,Cl.O=C(CNCC1CCCCC1)Nc1ccc(OC(F)(F)F)cc1,-62.4
3,COc1ccc(OC)c2c1cc(C(=O)N[C@@H](C)C(=O)N[C@@H](C(=O)O)c1ccccc1)n2C,19.2
4,CNc1c([N+](=O)[O-])cnn1-c1ccc(C)cc1,-2.24
5,COc1ccc(CCNC(=O)c2ccccc2C(=O)NCCc2ccc(OC)cc2)cc1,-12
6,COc1ccc(N2CC(C(=O)N/N=C/c3ccc([N+](=O)[O-])cc3)CC2=O)cc1 (stereo not shown),-59.5
7,CCN(CC)C(=O)CC(c1ccc(F)cc1)c1ccc(OC)cc1 (stereo not shown),-25.1
8,O=C(Nc1ccc(-c2csnn2)cc1)C(Cl)(Cl)Cl,17.5
9,Cc1ccccc1OCC(=O)OCn1nnc2ccccc2c1=O,19.6
10,C=CCNc1oc(-c2cccs2)nc1S(=O)(=O)c1ccccc1,-24.7
11,CS(=O)(=O)N1CCN(C(=O)c2cc(-c3ccccc3)nc3ccccc23)CC1,-30.8
12,O=C(c1oc(=O)c2ccccc2c1-c1ccccc1)N1CCN(C2CCCCC2)CC1,-61.6
13,COc1ccc(/C(C)=N/NC(=O)C(NC(=O)c2ccccc2)c2n[nH]c(=O)c3ccccc23)c(OC)c1 (stereo not shown),4.11
14,O=C1C(CSCc2ccccc2)NC(=S)N1c1ccccc1 (stereo not shown),16
15,O=C(NCCCn1ccnc1)c1cc([N+](=O)[O-])cc([N+](=O)[O-])c1,-4.05
16,O=C(CN1CCCCC1)N=Nc1c(O)[nH]c2ccccc12,4.68
17,O=C(COC(=O)c1cc([N+](=O)[O-])ccc1N1CCOCC1)c1ccccc1Cl,-2.75
18,O=C(O)c1ccc(CSCc2ccccc2F)o1,-1.86
19,C=CCNC(=O)CCCc1ccccc1,7.65
20,NC(=O)c1ccc(NC(=O)CSc2nc3ccccc3c(=O)n2CCCN2CCOCC2)cc1,-5.06
21,O=C(Nc1ccnn1C1CCN(Cc2ccccc2OCCO)CC1)c1cccc(F)c1,-34.8
22,O=C(NCCCCc1ccccc1)c1ccccc1Cl,-9.21

row,Compound,"hERG current change (%, negative = inhibition) at 10uM [%]"
1,COc1ccc(C(CNC(=O)COc2ccccc2C)N2CCCCC2)cc1 (stereo not shown),-20.7
2,CC1CCN(S(=O)(=O)c2ccc(NC(=O)[C@@H]3CCCC[C@@H]3C(=O)O)cc2)CC1,9.64
3,CCOC(=O)N1CCN(CC(=O)Nc2cccc(Br)c2)CC1,-18.9
4,COC(=O)C1=C(N)Oc2cc(C)n(CC3CCCO3)c(=O)c2C1c1ccc(Cl)c(Cl)c1 (stereo not shown),3.95
5,Cc1ccc(C)c(S(=O)(=O)Nc2ccc(C(=O)NCCc3ccccn3)cc2)c1,10.2
6,Cc1ccc(NC(=O)c2sc(C)nc2C)c(C)c1,1.97
7,CCC(=O)Nc1ccc2c(c1)nc(CCN1CCN(C)CC1)n2C,29.3
8,CCCCCn1c(SCC(=O)OCC)nc2cc(C(=O)N3CCC(C(N)=O)CC3)ccc2c1=O,-58.4
9,CCN(C(=O)c1nn(-c2ccc(OC)cc2)c(=O)c2c1c1ccccc1n2C)c1ccc(OC)cc1,18.3
10,O=C(NCC1CCCN(Cc2ccc3c(c2)OCCO3)C1)c1ccc2c(c1)OCO2 (stereo not shown),-18.8
11,CC1=C(C)CS(=O)N(S(=O)(=O)c2ccccc2)C1 (stereo not shown),-16.3
12,CCCCOC(=O)Cn1c(=O)c2c(nc3n2CCCCN3c2ccc(C)cc2)n(C)c1=O,-52.8
13,COCCNc1nc(CSc2ccccc2)nc2sc(C)c(C)c12,-5.97
14,CCc1nc(N2CCN(C(=O)c3ccccc3)CC2)c2c3c(sc2n1)CCCC3,-12.2
15,CC1Cc2ccccc2N1C(=O)CSc1nn2c(=O)c(C(C)(C)C)nnc2s1 (stereo not shown),0.00368
16,CC1C(=O)N2CCCc3cc(S(=O)(=O)N4CCN(c5ccccc5F)CC4)cc1c32 (stereo not shown),-8.8
17,O=C(NCCO)N1c2ccccc2Sc2ccccc21,5.99
18,CCNC(=O)CN(c1ccc(C)cc1)S(=O)(=O)c1ccc(SC)cc1,-19
19,Cc1cc(C)n(-c2nc(NCCN(C)C)c3c4c(sc3n2)COC(C)(C)C4)n1,-32.7
20,Cc1[nH]c(-c2ccc(F)cc2)cc1C(=O)N1CCN(c2cccc(Cl)c2)CC1,-12
21,CO/N=C(\Cn1ncc(N2CCCC2)c(Cl)c1=O)c1ccc(Cl)cc1,-64
22,COC(=O)CCCc1nc2ccccc2s1,8.7

row,Compound,"hERG current change (%, negative = inhibition) at 10uM [%]"
1,CCOC(=O)N/N=C(\C)c1ccc(Oc2ncccn2)cc1,17.1
2,CCOc1cccc(C(=O)NC(=S)Nc2ccc(N3CCCC3)cc2)c1,10.8
3,CCN(CC(=O)Nc1c(F)cccc1F)C(=O)CSCC(=O)Nc1ccc(OC)cc1,-3.35
4,Cn1c(SCc2ccc([N+](=O)[O-])cc2)nc2c(c1=O)SCC2,-67.5
5,CC(C)(C)c1cnnn1-c1ccc(NC(=O)c2ccc3c(c2)OCO3)cc1,-17.4
6,O=C(c1ccc(N2CCOCC2)c([N+](=O)[O-])c1)N1CCN(S(=O)(=O)c2cccs2)CC1,-47.3
7,Cc1nc(N2CCN(C(=O)c3ccco3)CC2)c2c3c(sc2n1)CCC3,-54.8
8,CC1CN(c2nc3c(c(=O)n(Cc4ccc(Cl)cc4)c(=O)n3C)n2C)CC(C)O1 (stereo not shown),-31.2
9,CCOc1ccccc1Nc1ccnc2cc(Cl)ccc12,-57.2
10,Cc1nc(SCC(=O)NC2CCS(=O)(=O)C2)c2c(C)c(C)sc2n1 (stereo not shown),6.15
11,CC(C)Cn1c(CCCNC(=O)c2ccc(F)cc2)nc2ccccc21,-50.3
12,Cc1cc(=O)[nH]c(Nc2cccc(Br)c2)n1,12.4
13,O=C(c1cccc(OC2CCN(C3CCCC3)CC2)c1)N1CCCCCCC1,-36
14,O=C(COC(=O)c1cc([N+](=O)[O-])ccc1N1CCOCC1)NCCc1ccccc1,-45.4
15,NC(=O)CC1C(=O)N(c2ccc(Cl)cc2)C(=S)N1NC(=O)c1cccc(F)c1 (stereo not shown),15.3
16,COc1ccc(-c2cn(Cc3cccc(OC)c3)nn2)cc1,-0.524
17,CC(c1nnnn1C(C)(C)C)N(Cc1cccnc1)Cc1ccccc1Cl (stereo not shown),-52.3
18,O=C(c1cn(-c2ccccc2)nc1-c1cccnc1)N1CCN(S(=O)(=O)c2ccccc2F)CC1,-70.5
19,COCCN(CC1CCCN(C2Cc3ccccc3C2)C1)C(=O)c1ccc(C(C)=O)cc1 (stereo not shown),-78.6
20,COCC(=O)Nc1nnc(Cc2ccc(OC)c(OC)c2)s1,-7.97
21,Cl.OC(CNC1CCCC1)COc1ccc(Cl)cc1 (stereo not shown),-9.8
22,COc1cccc(SCC(=O)N2CCN(c3ccccc3)CC2)c1,-1.23
